In PubChem BioAssay AID782 (Emory University Molecular Libraries Screening Center, 2007) one finds inhibition data, which are given here for 93 compounds.

Out of some 220,000 compounds screened, about 800 (0.36%) were called active. What follows is part of a selection rich in actives, with near analogues and random picks from the rest. Values without a mark were called inactive.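 The calls were made as follows: active = inhibition above about 30% (limit read from the data); inactive = the rest.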

Sequence of Eukaryotic translation initiation factor 4E (Mus musculus) + Eukaryotic translation initiation factor 4 gamma 1 (Homo sapiens) (P63073 whole entry, looked up, the tested form may be a part): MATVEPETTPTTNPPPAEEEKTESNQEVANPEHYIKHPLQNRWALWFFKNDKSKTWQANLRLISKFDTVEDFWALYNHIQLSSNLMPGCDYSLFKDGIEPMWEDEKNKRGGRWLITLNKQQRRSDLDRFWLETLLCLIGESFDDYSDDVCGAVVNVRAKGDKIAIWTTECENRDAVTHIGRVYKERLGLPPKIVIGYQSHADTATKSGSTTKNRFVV
Sequence of Eukaryotic translation initiation factor 4E (Mus musculus) + Eukaryotic translation initiation factor 4 gamma 1 (Homo sapiens) (Q04637 whole entry, looked up, the tested form may be a part): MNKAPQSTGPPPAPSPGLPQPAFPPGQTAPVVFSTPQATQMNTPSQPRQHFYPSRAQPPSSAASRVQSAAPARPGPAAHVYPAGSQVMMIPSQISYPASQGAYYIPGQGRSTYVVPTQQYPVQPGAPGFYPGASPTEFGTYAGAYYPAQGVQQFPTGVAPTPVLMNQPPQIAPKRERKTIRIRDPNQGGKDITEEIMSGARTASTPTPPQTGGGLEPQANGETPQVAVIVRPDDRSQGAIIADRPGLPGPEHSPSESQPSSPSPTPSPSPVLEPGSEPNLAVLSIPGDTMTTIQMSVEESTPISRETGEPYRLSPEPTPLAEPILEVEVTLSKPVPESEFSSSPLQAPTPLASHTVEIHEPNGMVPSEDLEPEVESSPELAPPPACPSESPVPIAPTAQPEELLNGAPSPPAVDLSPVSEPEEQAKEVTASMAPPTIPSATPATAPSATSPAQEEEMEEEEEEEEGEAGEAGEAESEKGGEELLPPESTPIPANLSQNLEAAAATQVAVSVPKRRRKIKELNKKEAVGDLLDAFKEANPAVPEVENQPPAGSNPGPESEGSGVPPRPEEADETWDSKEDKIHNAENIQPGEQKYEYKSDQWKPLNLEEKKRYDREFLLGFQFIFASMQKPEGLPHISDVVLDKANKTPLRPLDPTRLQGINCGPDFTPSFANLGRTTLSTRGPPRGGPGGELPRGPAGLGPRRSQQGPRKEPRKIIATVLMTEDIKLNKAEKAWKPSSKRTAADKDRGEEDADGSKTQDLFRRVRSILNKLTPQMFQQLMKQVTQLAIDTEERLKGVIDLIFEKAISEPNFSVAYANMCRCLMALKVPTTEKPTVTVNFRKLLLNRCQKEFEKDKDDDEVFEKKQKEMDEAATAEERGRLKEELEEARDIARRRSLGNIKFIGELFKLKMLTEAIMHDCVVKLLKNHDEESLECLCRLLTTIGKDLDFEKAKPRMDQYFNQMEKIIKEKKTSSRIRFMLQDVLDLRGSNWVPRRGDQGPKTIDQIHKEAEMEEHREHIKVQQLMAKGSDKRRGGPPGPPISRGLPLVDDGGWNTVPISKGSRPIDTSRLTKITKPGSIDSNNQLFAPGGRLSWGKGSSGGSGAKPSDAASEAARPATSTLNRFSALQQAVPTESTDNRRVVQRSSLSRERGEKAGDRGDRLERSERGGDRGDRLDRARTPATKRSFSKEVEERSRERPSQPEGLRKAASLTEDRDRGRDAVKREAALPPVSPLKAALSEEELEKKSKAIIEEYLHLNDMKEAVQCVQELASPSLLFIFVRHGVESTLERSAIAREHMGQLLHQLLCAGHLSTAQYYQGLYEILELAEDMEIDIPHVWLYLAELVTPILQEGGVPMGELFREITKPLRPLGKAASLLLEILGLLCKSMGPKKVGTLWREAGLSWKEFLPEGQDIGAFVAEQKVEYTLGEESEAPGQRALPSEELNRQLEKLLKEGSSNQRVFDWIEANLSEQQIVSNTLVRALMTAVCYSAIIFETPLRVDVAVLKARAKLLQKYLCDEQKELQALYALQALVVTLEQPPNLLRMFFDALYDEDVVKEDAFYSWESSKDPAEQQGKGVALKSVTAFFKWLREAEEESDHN

This assay has as its target Eukaryotic translation initiation factor 4E (Mus musculus) + Eukaryotic translation initiation factor 4 gamma 1 (Homo sapiens) (UniProt P63073+Q04637). Briefly: blockers of eIF4G binding by eIF4E – biochemical, uHTS, TR-FRET, eIF4GI fragment, primary screen (AID 782).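 Also: 0% = full FRET control wells and 100% = background wells lacking eIF4GI fragment.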 The note with it: TR-FRET eIF4E-eIF4GI(517-606) binding, 2 h; at 21.7 µM; active compounds read high. In general terms: In TR-FRET formats the signal depends on donor and acceptor labels being close together.
As to `COc1cc(C(=O)OCc2ccc([N+](=O)[O-])cc2)cc(OC)c1OC`, the inhibition (in general, the relative decrease from the control value, in per cent) was -2.12%.

Consider `COCc1c(N)c(C)nc(Cl)c1C#N`, for which the inhibition is 33.5% (active).

As to `COC(=O)c1cc2n(n1)CCCNC2=O`, the inhibition is 2.7%.

For `Cc1c(Cl)cccc1NC(=S)NCc1ccc2c(c1)OCO2`, the inhibition is 3.45%.

For the compound `COCc1cc(=O)[nH]c(-c2ccc(C(F)(F)F)cc2)n1`, the inhibition was -4.61%.

As to `COc1ccc(-c2ccc(OC(=O)NC3CCS(=O)(=O)C3)cc2)cc1` (stereo not drawn), the inhibition was 2.9%.

As for `FC(F)(F)Oc1ccc(-c2cn3cccnc3n2)cc1`, the inhibition was -1.02%.

Regarding `COc1ccnc(Oc2ccccc2)n1`, the inhibition is 15.9%.

Consider `COC(=O)c1c(C)c(C)nc(N)c1C#N`, for which the inhibition is -1.17%.

For `CCc1ccc(NC(=O)CC2C(=O)NCCN2C(=S)Nc2ccccc2)cc1` (stereo not drawn), the inhibition was 2.38%.

Turning to `O=c1cc(O)nc(SCc2ccccc2Cl)[nH]1`, the inhibition was -11.7%.

For the compound `C/C(=N\NC(=S)Nc1ccc(C)cc1)c1cc2ccccc2o1`, the inhibition was -0.73%.

For `Oc1ccc(-c2nnc(Nc3ccccc3)c3ccccc23)cc1`, the inhibition was -1.27%.

On to `Cc1ccc(NC(=O)/C(=C\c2ccccc2)NC(=O)c2ccco2)cc1`, for which the inhibition was -2.75%.

For the compound `CC1(C)C(c2cccs2)=[N+]([O-])C2(CCCCC2=O)N1O` (stereo not drawn), the inhibition was -4.23%.

Consider `O=C(/C=C\c1ccc2c(c1)OCO2)NC1(C(=O)Nc2ccc3c(c2)OCCO3)CCCCC1`, for which the inhibition is 3.6%.

As for `O=C(COc1cccc2ccccc12)Nc1cc(S(=O)(=O)N2CCOCC2)ccc1N1CCOCC1`, the inhibition was -0.21%.

With `O=C(NNC(=S)NC(=O)c1cn(-c2ccccc2)nc1-c1ccccc1)c1ccncc1`, the inhibition is 0.17%.

`CCC(C)(C)NC(=O)CN(C(=O)C(=O)Nc1ccc2c(c1)OCCO2)C(C)(C)CC`: the inhibition is 1.1%.

With `CCCCOc1ccc(C(=O)NCC(=O)OCC(=O)N2CCN(S(=O)(=O)c3ccc(C)cc3C)CC2)cc1`, the inhibition was 11.8%.

In the case of `CSc1nc(C)nc(C2CC2)c1C#N`, the inhibition is -3.41%.

As for `Cc1nc(Cl)c(C#N)c2c1CCCC2`, the inhibition was 5.36%.

In the case of `CC(C)(C)CN1C(=O)C(=O)NC[C@H]1Cc1cccc2ccccc12`, the inhibition was 3.22%.

Regarding `Cc1[nH]n(C)c(=O)c1C(=O)c1c(-c2c(Cl)cccc2Cl)noc1C`, the inhibition is -1.16%.

For `COc1ccccc1-n1ccnc1SCC(=O)NC(C)(C)C`, the inhibition is -3.84%.

Take `CCCc1c(C(=O)Nc2ccc(F)cc2)cnn1-c1ccccc1`: the inhibition is 2.37%.

For `CC(C)(C)NC(=O)Cn1cnc2cc([N+](=O)[O-])ccc2c1=O`, the inhibition was 6.94%.

`CN=C1C=C/C(=N/N=c2\ccn(O)cc2C)C=C1C`: the inhibition is 3.23%.

For `CSc1nnnn1-c1c(C)cc(C)cc1C`, the inhibition was -8.98%.

As to `CCOc1ccc(C2c3[nH]c4ccccc4c3CCN2Cc2cn(CC)nc2C)cc1` (stereo not drawn), the inhibition is 1.87%.

For `COc1ccc(CCNS(=O)(=O)c2cccc3cccnc23)cc1OC`, the inhibition is 4.09%.

`N#CCCCn1c(O)c(N=NC(=O)C(O)c2ccccc2)c2ccccc21` (stereo not drawn): the inhibition was 1.55%.

As for `CCSc1nc(C)c(CCOc2cccc(C)c2)c(=O)[nH]1`, the inhibition was -0.93%.

With `CCC(C)(C)NC(=O)/C=C/c1cc(OC)c(OC)c(S(=O)(=O)N2CCc3ccccc32)c1`, the inhibition is -2.6%.

With `CC(=O)Nc1ccc(/C=N/Nc2ccc(C(=O)c3c(C)cc4ccccn34)cc2[N+](=O)[O-])cc1`, the inhibition was 63.9% (active).

As for `CC1=CC2=NC(=O)/C(=C/c3coc4ccccc4c3=O)C(=N)N2O1`, the inhibition was -3.42%.

With `Cc1cccc2cc3c(N)c(C(=O)N4CCCc5ccccc54)sc3nc12`, the inhibition was -0.81%.

For the compound `O=S(=O)(NCCc1ccc(F)cc1)c1cccc2cccnc12`, the inhibition is 68.5% (active).

With `O=C(Nc1ccccc1C(F)(F)F)N1CCCC1c1cccnc1` (stereo not drawn), the inhibition is 0.48%.

On to `Cc1cc(C)c2c(c1)cc(C)c1nnc(SCC(=O)Nc3cc(C)on3)n12`, for which the inhibition is 0.38%.

Regarding `COc1ccc(NC(=O)COc2ccc(C(=O)OCC(=O)N(C)C3CCS(=O)(=O)C3)cc2OC)cc1` (stereo not drawn), the inhibition was -0.66%.

For `Cc1c(C(=O)N/N=C/c2ccccc2)[nH]c2c([N+](=O)[O-])cccc12`, the inhibition was 94.2% (active).

For the compound `O=C1C(Cc2ccc(O)cc2)NC(=S)N1Cc1ccccc1` (stereo not drawn), the inhibition was 4.64%.

`Cc1c(CN2CCC(CO)(CCOc3ccccc3)CC2)[nH]c2ccc(Cl)cc12`: the inhibition is 3.73%.

On to `CN(C(=O)Nc1ccc(Cl)cc1)n1cnc2ccccc2c1=O`, for which the inhibition was -1.03%.

For the compound `O=c1[nH]nc(CSCc2ccccc2Cl)[nH]1`, the inhibition was 37.7% (active).

Consider `COc1ccc(N2CCN(C(=O)/C(C#N)=C/c3ccccc3)CC2)cc1`, for which the inhibition was 1.4%.

Consider `Cc1ccc(S(=O)(=O)N2CCN(S(=O)(=O)N3CCOCC3)CC2)cc1`, for which the inhibition is 0.52%.

Take `CC(Sc1nnnn1C)C(=O)NC(=O)NC1CCCCC1` (stereo not drawn): the inhibition was 3.38%.

For the compound `CCN(Cc1ccccc1)C(=O)CN1C(=S)NC(C)(C)CC1C` (stereo not drawn), the inhibition is -8.44%.

In the case of `O=C(c1ccc(F)cc1)N1CCCC(c2nc(-c3cccs3)no2)C1` (stereo not drawn), the inhibition is 3.08%.

In the case of `CCn1c(NC(=O)c2nn(C)cc2Br)nc2ccccc21`, the inhibition is 2.02%.

On to `O=C(C1CCCN1S(=O)(=O)c1ccc(Br)cc1)N1CCOCC1` (stereo not drawn), for which the inhibition is -1.1%.

In the case of `COC(=O)c1cc(NC(=O)c2cc(C(C)(C)C)nn2Cc2cccc(C)c2)ccc1N1CCOCC1`, the inhibition was -1.37%.

Take `COc1ccc(C(=O)Cn2nnc(-c3ccc(N4CCOCC4)cc3)n2)cc1OC`: the inhibition is -9.64%.

For the compound `Brc1ccc(-c2noc(-c3ccccc3)n2)o1`, the inhibition was 3.6%.

In the case of `C=CCn1c(SCC(=O)Nc2nc3ccccc3s2)nnc1-c1ccccc1O`, the inhibition was 6.76%.

Turning to `Cc1cccc(N(C)C(=O)c2cc3c(=O)[nH]c4ccc(C)cc4c3s2)c1`, the inhibition was -9.17%.

For the compound `CCn1c(SCC(=O)N/N=C/c2ccccc2OCC(=O)O)nnc1-c1ccc(C(C)(C)C)cc1`, the inhibition is -4.63%.

On to `COc1ccc(CNC(=O)C2CC(c3ccc(C(F)(F)F)cc3)=NO2)cc1` (stereo not drawn), for which the inhibition was 0.84%.

In the case of `CC(C)N(C(=O)c1ccc(-c2ccccc2F)cc1)C(C)C`, the inhibition was 6.78%.

As for `CCCn1nc(NS(=O)(=O)c2ccccc2)c2cc3cc(C)ccc3nc21`, the inhibition is 0.92%.

As to `Cc1ccc(N(C(=O)c2ccc(CN3CCOCC3)o2)C(C(=O)NCCC(C)C)c2cccs2)c(C)c1` (stereo not drawn), the inhibition was 3.08%.

In the case of `CC(C)=C(NC(=O)c1ccccc1)C(=O)N/N=C(\C)c1ccccc1O`, the inhibition was 2.96%.

In the case of `CCN1CCN(C(c2cccnc2)c2cc(Cl)c3cccnc3c2O)CC1` (stereo not drawn), the inhibition was 15.4%.

`Cc1ccc(S(=O)(=O)NC(=O)N2CCCN(Cc3ccc(F)cc3)CC2)cc1`: the inhibition is 0.62%.

On to `Fc1c(F)c(C(F)(F)F)c(F)c(F)c1N1CCN(c2ccc3nnc(C(F)(F)F)n3n2)CC1`, for which the inhibition is 35.1% [fluorescence artefact?] (active).

Regarding `COC(=O)[C@@H]1C[C@@]2(O)[C@H](O)[C@H](O)[C@H](O)C[C@H]2N1Cc1ccc(C)s1`, the inhibition is -1.88%.

Consider `Cc1ccc(S(=O)(=O)NNC(=S)NC(C)(C)C)cc1`, for which the inhibition was 2.84%.

Regarding `Cc1cc2nc3c(=O)n(Cc4ccccc4)c(=O)[nH]c3nc2cc1N`, the inhibition was 7.59%.

For the compound `Nc1nc(SCc2ccccc2Cl)n[nH]1`, the inhibition is -1.58%.

With `COCC(C)n1c(SCc2ccc(C(=O)OC)o2)nc2ccccc2c1=O` (stereo not drawn), the inhibition is 56% (active).

For `COC(=O)c1cc2occc2n1Cc1nc(-c2ccccc2C)oc1C`, the inhibition was 4.23%.

On to `CCNC(=S)N1CCN(CCN=CC2=C(O)CC(C)(C)CC2=O)CC1`, for which the inhibition is 2.72%.

In the case of `COc1ccccc1OCC(=O)O/N=C(\N)c1ccccn1`, the inhibition was 4.41%.

As for `C=C1C2C[C@H](O)C(C)(C)[C@@]2(O)[C@H](O)C[C@]23C[C@@](C)(O)[C@H](CC[C@H]12)[C@H]3O` (stereo partly drawn), the inhibition was -4.67%.

Consider `C=CCn1c(-c2ccc3[nH]c(C)c(C)c3c2)n[nH]c1=S`, for which the inhibition is 31.9% (active).

Turning to `COc1ccc(/C(N)=N/OC(=O)CCCc2ccccc2)cc1`, the inhibition is -2.25%.

Turning to `Cc1ccc(NC(=S)NC(NC(=O)Cc2cccc3ccccc23)C(Cl)(Cl)Cl)cc1` (stereo not drawn), the inhibition is -28%.

On to `O=C(NC(Cc1c[nH]c2ccccc12)C(=O)O)/C(=C/c1ccco1)NC(=O)c1ccccc1` (stereo not drawn), for which the inhibition was 1.5%.

For the compound `CCOC(=O)c1cnc2[nH]c3ccccc3n2c1=O`, the inhibition was 13.5%.

Take `CC(Nc1nc(N2CCN(CCO)CC2)nc2ccccc12)c1ccccc1` (stereo not drawn): the inhibition was 1.5%.

As to `C=C(C)C(=O)O[C@H]1C/C(C)=C\C(=O)/C=C(\C)[C@H](O)[C@@H]2OC(=O)C(=C)[C@@H]21`, the inhibition is 2.79%.

With `CCOC(=O)N1CCC(=NNC(N)=O)CC1`, the inhibition is 2.99%.

With `C/C=C/C(=O)Nc1nnc(C(C)C)s1`, the inhibition was -1.19%.

Regarding `COc1ccc(NC2=CC(=S)NC(C)(C)C2)cc1`, the inhibition is 0.37%.

On to `CCOc1cc(C(=S)N2CCOCC2)ccc1O`, for which the inhibition was 30.5% [fluorescence artefact?] (active).

With `NC(N)=Nc1nc2ccc(Br)cc2c(=O)[nH]1`, the inhibition is -3.42%.

Take `Cc1cc(C(=O)NNC(=S)NC(C)c2ccccc2)cs1` (stereo not drawn): the inhibition was -0.45%.

As for `CN(C)CCCN(Cc1cc2cc3c(cc2[nH]c1=O)OCCO3)C(=O)NC1CCCCC1`, the inhibition was 2.76%.

Turning to `CC(C)(C)c1cc(C(=O)NN)n(Cc2ccc(Cl)cc2Cl)n1`, the inhibition was 3.29%.

As for `Clc1ccc(-c2nc3ccccn3c2CN2CCSCC2)cc1`, the inhibition is 3.32%.

On to `C/C(Cn1nnc2ccccc21)=N\OC(=O)c1cc(F)c(F)cc1Cl`, for which the inhibition is -2.84%.
